The supplement of paper PMC9262897, “Low-cost anti-mycobacterial drug discovery using engineered E. coli” (Nature Communications, 2022)
Structures can show the parent of a compound that is named as a salt. ± gives the standard deviation of the averaged measurements.

Assays:
Assay in all cases: growth (OD600 after 10 h); higher = more growth (less inhibition)
[1] = test system: E. coli TESEC Alr+ wild-type control; conditions: compound 0.1 mM; raw OD600 reference: median of DMSO wells 0.241, cell-free background 0.041
Protocol: (§1)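 TESEC Mtb Alr E. coli, or the Alr+ wild-type control, in 384-well plates with Prestwick library compounds at 0.1 mM and 1% DMSO, across arabinose induction levels of 1E3 to 1E7 nM. Growth is read as OD600 after 10 h at 37 °C in triplicate biological replicates.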

E. coli TESEC Mtb Alr [2] = conditions: compound 0.1 mM
Protocol: as §1

E. coli TESEC Mtb Asd = conditions: compound 0.1 mM
Protocol: (§2)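 TESEC E. coli strains in which the native enzyme is deleted and replaced by arabinose-inducible Mtb Asd, DapB, CysH or TrpD, each grown in its selective medium. Strains were screened against the Prestwick library at 0.1 mM and 1% DMSO in 384-well format at low and high arabinose induction. Growth is read as OD600 after 10 h in triplicate.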

E. coli TESEC Mtb DapB = conditions: compound 0.1 mM
Protocol: as §2

E. coli TESEC Mtb Alr [3] = conditions: compound 0.1 mM; remark: listed apart in the source
Protocol: (§3)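 TESEC Mtb Alr E. coli (ΔaraC ΔtolC ΔentC Δalr ΔdadX, arabinose-inducible Mtb Alr) or the Alr+ wild-type control strain, grown in defined M9-fructose medium without D-alanine in 96-well plates with Prestwick library compounds at 0.1 mM and 1% DMSO. Low Alr induction is 0.1 µM arabinose and high induction is 10 mM arabinose.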

[4] = test system: E. coli TESEC Alr+ wild-type control; conditions: compound 0.1 mM; raw OD600 reference: median of DMSO wells 0.49, cell-free background 0.052
Protocol: as §3

[5] = arabinose 1000 nM, raw OD600 reference: median of DMSO wells 0.294, cell-free background 0.041
[6] = arabinose 10000 nM, raw OD600 reference: median of DMSO wells 0.264, cell-free background 0.041
[7] = arabinose 100000 nM, raw OD600 reference: median of DMSO wells 0.201, cell-free background 0.041
[8] = arabinose 1000000 nM, raw OD600 reference: median of DMSO wells 0.193, cell-free background 0.041
[9] = arabinose 10000000 nM, raw OD600 reference: median of DMSO wells 0.146, cell-free background 0.041
[10] = arabinose induction (level): High, raw OD600 reference: median of DMSO wells 0.331, cell-free background 0.041
[11] = arabinose induction (level): Low, raw OD600 reference: median of DMSO wells 0.417, cell-free background 0.041
[12] = arabinose induction (level): High, raw OD600 reference: median of DMSO wells […], cell-free background 0.041
[13] = arabinose induction (level): Low, raw OD600 reference: median of DMSO wells 0.227, cell-free background 0.041
[14] = arabinose 100 nM, raw OD600 reference: median of DMSO wells 0.413, cell-free background 0.052
[15] = arabinose 10000000 nM, raw OD600 reference: median of DMSO wells […], cell-free background 0.052

| Structure (SMILES) | growth [1] | growth (E. coli TESEC Mtb Alr [2]; [5]) | growth (E. coli TESEC Mtb Alr [2]; [6]) | growth (E. coli TESEC Mtb Alr [2]; [7]) | growth (E. coli TESEC Mtb Alr [2]; [8]) | growth (E. coli TESEC Mtb Alr [2]; [9]) | growth (E. coli TESEC Mtb Asd; [10]) | growth (E. coli TESEC Mtb Asd; [11]) | growth (E. coli TESEC Mtb DapB; [12]) | growth (E. coli TESEC Mtb DapB; [13]) | growth (E. coli TESEC Mtb Alr [3]; [14]) | growth (E. coli TESEC Mtb Alr [3]; [15]) | growth [4] |
| --- | --- | --- | --- | --- | --- | --- | --- | --- | --- | --- | --- | --- | --- |
| C[N+](C)(C)CCOC(N)=O [Carbachol] | 0.251 ± 0.0053 | 0.309 ± 0.014 | 0.284 ± 0.02 | 0.177 ± 0.0065 | 0.186 ± 0.006 | 0.164 ± 0.0027 | 0.475 ± 0.0086 | 0.438 ± 0.051 | 0.194 ± 0.0084 | 0.26 ± 0.028 | 0.409 ± 0.023 | 0.364 ± 0.014 | – |
| CCn1cc(C(=O)O)c(=O)c2cnc(N3CCNCC3)nc21 [Pipemidic acid] | 0.116 ± 0.0069 | 0.0801 ± 0.033 | 0.063 ± 0.0022 | 0.117 ± 0.0072 | 0.0845 ± 0.028 | 0.147 ± 0.0057 | 0.157 ± 0.019 | 0.149 ± 0.014 | – | – | 0.156 ± 0.021 | 0.082 ± 0.0092 | 0.158 ± 0.008 |
| CCCc1cc(C(N)=S)ccn1 [Prothionamide] | 0.245 ± 0.011 | 0.295 ± 0.0059 | 0.269 ± 0.013 | 0.184 ± 0.028 | 0.174 ± 0.014 | 0.136 ± 0.0019 | 0.231 ± 0.011 | 0.388 ± 0.046 | – | – | 0.414 ± 0.013 | 0.36 ± 0.021 | 0.57 ± 0.0073 |
| CC(C)C[C@H](NC(=O)[C@@H](O)[C@H](N)Cc1ccccc1)C(=O)O [Ubenimex] | 0.24 ± 0.011 | 0.28 ± 0.0072 | 0.2345 ± 0.0011 | 0.215 ± 0.028 | 0.185 ± 0.006 | 0.132 ± 0.0031 | 0.395 ± 0.019 | 0.382 ± 0.025 | 0.192 ± 0.017 | 0.229 ± 0.015 | 0.396 ± 0.011 | 0.323 ± 0.018 | – |
| O=C1c2ccccc2C(=O)C1c1ccccc1 [Phenindione] | 0.243 ± 0.0053 | 0.298 ± 0.0061 | 0.268 ± 0.011 | 0.197 ± 0.03 | 0.166 ± 0.0028 | 0.147 ± 0.004 | 0.226 ± 0.037 | 0.321 ± 0.023 | – | – | 0.408 ± 0.0092 | 0.302 ± 0.025 | 0.488 ± 0.05 |
| CN[C@@H]1[C@H](O[C@H]2[C@H](O[C@H]3[C@H](O)[C@@H](O)[C@H](N=C(N)N)[C@@H](O)[C@@H]3N=C(N)N)O[C@@H](C)[C@]2(O)C=O)O[C@@H](CO)[C@H](O)[C@H]1O [Streptomycin sulfate] | 0.04117 ± 5.8e-05 | 0.04617 ± 0.00029 | 0.0396 ± 0.00055 | 0.04577 ± 0.00042 | 0.03957 ± 0.00025 | 0.0731 ± 0.0022 | 0.0611 ± 0.0021 | 0.0528 ± 0.00084 | – | – | 0.0665 ± 0.0098 | 0.05093 ± 0.00012 | 0.0543 ± 0.00036 |
| CCOc1ccc2nc(S(N)(=O)=O)sc2c1 [Ethoxzolamide] | 0.2066 ± 0.0019 | 0.247 ± 0.0061 | 0.227 ± 0.0027 | 0.177 ± 0.024 | 0.134 ± 0.0057 | 0.122 ± 0.0034 | 0.283 ± 0.04 | 0.368 ± 0.045 | – | – | 0.426 ± 0.0093 | 0.214 ± 0.13 | 0.552 ± 0.11 |
| CCOc1ccccc1OC(c1ccccc1)C1CNCCO1 (stereo unspecified) [Reboxetine mesylate] | 0.203 ± 0.0099 | 0.265 ± 0.023 | 0.253 ± 0.012 | 0.2 ± 0.02 | 0.15 ± 0.0074 | 0.1507 ± 0.0007 | 0.249 ± 0.038 | 0.296 ± 0.061 | 0.15 ± 0.0036 | 0.183 ± 0.021 | 0.402 ± 0.015 | 0.336 ± 0.022 | – |
| CN(C)CCCN1c2ccccc2Sc2ccc(C(F)(F)F)cc21 [Triflupromazine hydrochloride] | 0.0405 ± 0.00036 | 0.03957 ± 0.00015 | 0.0392 ± 0.00026 | 0.0407 ± 0.00062 | 0.0391 | 0.042 ± 0.00055 | 0.0504 ± 0.0028 | 0.0491 ± 0.0012 | – | – | 0.298 ± 0.21 | 0.0543 ± 0.0015 | 0.049 ± 0.00076 |
| COc1cc2c(cc1OC)C(=O)C(CC1CCN(Cc3ccccc3)CC1)C2 (stereo unspecified) [Donepezil hydrochloride] | 0.168 ± 0.0034 | 0.251 ± 0.0063 | 0.259 ± 0.0054 | 0.158 ± 0.0035 | 0.174 ± 0.013 | 0.142 ± 0.0099 | 0.234 ± 0.039 | 0.4033 ± 0.0016 | – | – | 0.404 ± 0.011 | 0.325 ± 0.0069 | 0.56 ± 0.055 |
| Nc1cc(-c2ccncc2)c[nH]c1=O [Amrinone] | 0.237 ± 0.0081 | 0.308 ± 0.015 | 0.277 ± 0.017 | 0.193 ± 0.012 | 0.188 ± 0.0077 | 0.162 ± 0.008 | 0.463 ± 0.012 | 0.385 ± 0.074 | 0.206 ± 0.0051 | 0.271 ± 0.011 | 0.38 ± 0.043 | 0.362 ± 0.026 | – |
| CCN(CC)C(=O)c1ccc(O)c(OC)c1 [Ethamivan] | 0.24 ± 0.0033 | 0.295 ± 0.0045 | 0.249 ± 0.0036 | 0.232 ± 0.013 | 0.181 ± 0.0058 | 0.138 ± 0.0057 | 0.388 ± 0.079 | 0.397 ± 0.041 | – | – | 0.406 ± 0.013 | 0.356 ± 0.02 | 0.543 ± 0.12 |
| C[C@@H](O)[C@H]1C(=O)N2C(C(=O)O)=C(S[C@@H]3CN[C@H](C(=O)N(C)C)C3)[C@H](C)[C@H]12 [Meropenem] | 0.0404 ± 0.00057 | 0.0418 ± 0.0014 | 0.0448 ± 0.0059 | 0.0523 ± 0.0007 | 0.0817 ± 0.0057 | 0.0962 ± 0.003 | 0.138 ± 0.0038 | 0.0552 ± 0.0001 | – | – | 0.04557 ± 0.00025 | 0.0882 ± 0.013 | 0.0604 ± 0.0014 |
| Cn1c(=O)c2c(ncn2CC(=O)O)n(C)c1=O [Acefylline] | 0.248 ± 0.0081 | 0.307 ± 0.01 | 0.253 ± 0.0048 | 0.21 ± 0.0073 | 0.191 ± 0.0048 | 0.138 ± 0.0046 | 0.297 ± 0.04 | 0.433 ± 0.014 | – | – | 0.408 ± 0.007 | 0.347 ± 0.01 | 0.457 ± 0.013 |
| CN(C)CCOC(C)(c1ccccc1)c1ccccn1 (stereo unspecified) [Doxylamine succinate] | 0.236 ± 0.0058 | 0.288 ± 0.016 | 0.249 ± 0.0028 | 0.19 ± 0.025 | 0.164 ± 0.0088 | 0.141 ± 0.0072 | 0.301 ± 0.028 | 0.374 ± 0.071 | 0.179 ± 0.019 | 0.206 ± 0.011 | 0.41 ± 0.0066 | 0.353 ± 0.0099 | – |
| CCCCC[C@H](O)/C=C/[C@H]1[C@H](O)CC(=O)[C@@H]1CCCCCCC(=O)O [Alprostadil] | 0.215 ± 0.0055 | 0.284 ± 0.0052 | 0.23 ± 0.0057 | 0.176 ± 0.0091 | 0.163 ± 0.0042 | 0.126 ± 0.0061 | 0.243 ± 0.046 | 0.279 ± 0.082 | – | – | 0.364 ± 0.018 | 0.299 ± 0.017 | 0.503 ± 0.07 |
